# ULK1 primary: inhibitors of human ULK1 kinase; O75385; AlphaScreen Atg13 phosphorylation by ULK1, luminescence; inhibition, % at 5.96 µM; 30,000 tested, 1.9% active; in the data active = inhibition above about 43%;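 note: 0% = median of compound wells and 100% = no enzyme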
# Target sequence (O75385 whole entry, looked up): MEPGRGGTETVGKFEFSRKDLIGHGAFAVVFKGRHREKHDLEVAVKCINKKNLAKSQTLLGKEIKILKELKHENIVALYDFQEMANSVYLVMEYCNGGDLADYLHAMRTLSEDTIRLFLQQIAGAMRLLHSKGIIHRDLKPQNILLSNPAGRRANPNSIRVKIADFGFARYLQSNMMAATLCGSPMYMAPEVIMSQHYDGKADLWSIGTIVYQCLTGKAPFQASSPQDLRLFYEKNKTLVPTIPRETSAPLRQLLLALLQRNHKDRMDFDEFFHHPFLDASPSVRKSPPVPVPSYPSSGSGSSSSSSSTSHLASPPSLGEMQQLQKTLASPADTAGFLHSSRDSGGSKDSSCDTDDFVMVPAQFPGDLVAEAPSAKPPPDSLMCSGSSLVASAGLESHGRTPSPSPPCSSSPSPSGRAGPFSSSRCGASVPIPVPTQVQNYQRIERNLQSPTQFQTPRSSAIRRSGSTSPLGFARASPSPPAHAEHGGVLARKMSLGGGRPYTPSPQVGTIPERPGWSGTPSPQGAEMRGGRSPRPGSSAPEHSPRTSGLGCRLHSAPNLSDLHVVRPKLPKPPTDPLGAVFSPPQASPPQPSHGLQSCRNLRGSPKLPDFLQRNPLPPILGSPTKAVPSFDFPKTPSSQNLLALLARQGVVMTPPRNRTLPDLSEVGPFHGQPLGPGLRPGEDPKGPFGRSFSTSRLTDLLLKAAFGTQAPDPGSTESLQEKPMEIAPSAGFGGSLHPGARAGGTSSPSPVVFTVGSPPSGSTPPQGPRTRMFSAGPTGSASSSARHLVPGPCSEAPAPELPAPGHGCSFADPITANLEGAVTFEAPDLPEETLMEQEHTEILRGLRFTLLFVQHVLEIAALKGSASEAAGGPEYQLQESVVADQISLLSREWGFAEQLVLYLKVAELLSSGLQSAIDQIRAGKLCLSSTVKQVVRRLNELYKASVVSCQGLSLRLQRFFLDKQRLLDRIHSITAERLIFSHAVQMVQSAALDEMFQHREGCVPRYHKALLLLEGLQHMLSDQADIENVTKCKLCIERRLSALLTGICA
# ASK1 primary: inhibitors of human ASK1 kinase | AlphaScreen MKK6 phosphorylation by ASK1, luminescence | inhibition, % at 7.44 µM | 22,000 tested, 0.99% active; in the data active = inhibition above about 35%;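 note: 0% = median of compound wells and 100% = no enzyme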
# * hit, by the source's call; . = no result shown. In the library only some 2.5% were active in any assay of this set; here they are far more common.
SMILES,ULK1 primary,ASK1 primary
Cn1nccc1Nc1ccc(-n2cc(CC(=O)Nc3ccc(N4CCOCC4)cc3)c3ccccc32)nn1,49*,-7
O=C1CCCN1CCn1cnc2c(NC3CC3)nc(Nc3ncccn3)nc21,29,-2
CC(=O)c1cccc(-c2cncc(C(=O)NCc3nc4ccccc4[nH]3)c2)c1,-10,-8
COc1ccc(CC(=O)Nc2cc(Nc3ccccc3C(N)=O)c(C(F)(F)F)cn2)cc1,76*,32
C=C(NC(=O)C(=C)NC(=O)c1csc(C2=NC3c4csc(n4)C4NC(=O)c5csc(n5)C(C(C)(O)C(C)O)NC(=O)C5CSC(=N5)C(=CC)NC(=O)C(C(C)O)NC(=O)c5csc(n5)C3(CC2)NC(=O)C(C)NC(=O)C(=C)NC(=O)C(C)NC(=O)C(C(C)CC)NC2C=Cc3c(C(C)O)cc(nc3C2O)C(=O)OC4C)n1)C(N)=O (centres undefined),43*,.
COc1ccc(CCNC(=O)c2ccnc(Nc3ccc(N4CCOCC4)cc3)c2)cc1,7,9
COC1=C(N)C(=O)c2nc(-c3nc(C(=O)O)c(C)c(-c4ccc(OC)c(OC)c4O)c3N)ccc2C1=O,84*,.
CNC(=O)c1ccccc1Nc1cc(Nc2ccc3[nH]c(=O)oc3c2)ncc1C(F)(F)F,79*,-10
O=C(NCCOc1ccccc1)c1cccc(-c2ccccc2)c1,0,-5
CC(=O)c1cccc(-c2nc(NCCc3ccc(O)cc3)c3ncn(Cc4ccc(C(F)(F)F)cc4)c3n2)c1,-27,-5
CC(C)NC(=O)c1cccc(NC(=O)Nc2ccc(-c3ncnc4[nH]ccc34)cc2)c1,47*,15
CCCNC(=O)c1cccc(N2CCc3ccccc3C2)n1,8,-6
COC(=O)c1cccc(CN(C)C(=O)Nc2ccc(-c3cn[nH]c3)cc2)c1,-27,-13
O=C1CCCN1CCn1cnc2c(NCCOc3ccccc3)nc(Nc3ccc(C(F)(F)F)cc3)nc21,-10,-5
CC(C)n1cnc2c(Nc3ccc(N4CCOCC4)cc3)nc(-c3ccc(C(N)=O)cc3)nc21,63*,10
Oc1c(Cl)cc(Cl)c2cccnc12,27,.
Cc1cnc(Nc2ccc(-n3ccnc3)cc2)nc1NCCOc1ccccc1,34,11
O=C(NCC(O)c1ccc(Cl)cc1)c1cn(-c2cccc3[nH]ncc23)nn1 (centres undefined),-3,-7
S=C(Nc1ccccn1)c1ccccc1,8,.
COc1cc2nc(-c3c(C)noc3C)nc(N)c2cc1OC,1,9
COc1ccc(-c2nc(NCc3cccc(C(F)(F)F)c3)c3ncn(Cc4ccc(C(F)(F)F)cc4)c3n2)cc1,-19,-7
Cc1ncn(-c2ccc(Nc3nccc(-c4ccc(N5CCCC(CO)C5)c(C#N)c4)n3)cc2)n1 (centres undefined),65*,0
O=C(NCCN1CCOCC1)c1cccc(Nc2ccc3ncccc3c2)n1,1,-12
CCNc1nc(C(=O)NCCc2ccc(OC)cc2)cs1,-8,-11
O=C(/C=C/c1ccccc1)c1cccc(N2C(=O)C=CC2=O)c1,55*,.
SMILES,ULK1 primary,ASK1 primary
O=C1CCCN1CCn1cnc2c(NCCc3ccc(O)cc3)nc(N3CCC(N4CCOCC4)CC3)nc21,4,3
Cc1cccc2nc(-c3ccc(Br)o3)sc12,1,-5
COc1ccc(CCNc2nc(Nc3ccc(C(F)(F)F)cc3)nc3c2ncn3-c2ccsc2)cc1,-1,10
Cc1ncn(-c2ccc(N(c3ncc4cccc(-c5cnn(C(C)C)c5)c4n3)C(C)C)cc2)n1,92*,-3
Cc1cc(NCCOc2ccccc2)nc(Nc2ccc(-n3ccnc3)cc2)n1,-8,3
COc1ccc(-c2nc(NCCOc3ccccc3)c3[nH]cnc3n2)cn1,-6,-7
CNC(=O)c1ccccc1Nc1cc(Nc2ccc3c(c2)CC(=O)N3C)ncc1C(F)(F)F,84*,-5
Cc1ncn(-c2ccc(Nc3nccc(-c4ccc(C#N)c(N5CCCC5)c4)n3)cc2)n1,-9,-4
CC(=O)Nc1ccc(NC(=O)c2cccc(Nc3ccc(-n4ccnc4)cc3)n2)cc1,16,-2
CC(CNc1nccc(Nc2ccncn2)n1)c1cccs1 (centres undefined),44*,10
O=C(NCc1ccccc1)c1cccc(Nc2ccncc2)n1,1,-6
Cc1cnc(NCCCN2CCCC2=O)nc1Nc1ccc(N2CCOCC2)cc1,46*,4
Cc1cc(NCc2cccnc2)nc(Nc2ccccn2)n1,23,-2
CC(C)n1c(Nc2ncccn2)nc2c(NCCN3CCOCC3)ncnc21,-4,-9
Nc1cccc(-c2nc(C(=O)NC3CCN(Cc4ccccc4)CC3)cs2)c1,7,-5
Cc1nc(C)n(-c2ccc(Nc3nc(-c4cnn(C)c4)cc(N(C)C)n3)cc2)n1,-1,-1
O=C(Nc1ccc(-c2ccncc2)cc1)C1Cc2c(ccc3ccccc23)O1 (centres undefined),-17,-7
CCN(CC)C(=O)C1CCCN(c2nc3c(NCCCN4CCCC4=O)ncnc3n2C(C)C)C1 (centres undefined),6,-8
C[N+](C)(C)CCOC(c1ccccc1)c1ccccc1,82*,.
CNC(=O)c1cc(F)ccc1Nc1cc(Nc2ccc3c(c2)NC(=O)C3)ncc1C(F)(F)F,64*,1
Cc1[nH]nc2ccc(Nc3nccc(-c4cncc(N5CCOCC5)c4)n3)cc12,49*,7
Cc1c[nH]c(=O)c2cccc(NC3CCN(C(=O)C(N)c4ccc(Br)cc4)CC3)c12 (centres undefined),14,11
CCN(CC)C(=O)C1CCCN(c2nc(NCc3nc4ccccc4[nH]3)c3cc(OC)c(OC)cc3n2)C1 (centres undefined),49*,-16
CN(C)CCN(Cc1cccc(Cl)c1)C(=O)c1nc2ccc(-c3cn[nH]c3)cc2s1,-23,-8
O=C(Nc1ccc(N2CCOCC2)cc1)c1ccc2nc(Nc3ccc(N4CCOCC4)cc3)sc2c1,2,6
SMILES,ULK1 primary,ASK1 primary
CC(=O)Nc1ccc(Nc2nc(NC3CCC(O)CC3)nc3c2ncn3C(C)C)cc1 (centres undefined),62*,9
CC(=O)Nc1ccc(Nc2cc(C)nc(N3CCN(c4ccccn4)CC3)n2)cc1,-11,7
COc1cccc(NC(=O)CN(c2cc(OC)ccc2OC)S(C)(=O)=O)c1,-9,.
CNS(=O)(=O)c1ccccc1Nc1cc(Nc2ccc3c(c2)CCC(=O)N3)ncc1C(F)(F)F,90*,-40
Cc1[nH]ncc1-c1cc(F)cc(-c2ccnc(Nc3ccc(-n4cnc(C(F)(F)F)n4)cc3)n2)c1,-2,25
CNC(=O)c1cc(F)c(F)cc1Nc1cc(Nc2ccc(N3CCOCC3)cc2OC)ncc1C(F)(F)F,69*,8
Cc1nc2cc(-c3ccnc(Nc4cccc(C(=O)NC(C)C)c4)n3)ccc2c(=O)n1C1CC1,9,-2
O=C(CCN1C(=O)/C(=C\c2ccccc2)SC1=S)Nc1ccc(O)cc1,8,.
O=C1CCCN1CCn1cnc2c(NCc3ccccc3)nc(Nc3ccc(N4CCOCC4)cc3)nc21,9,3
O=Cc1ccc(O)c(O)c1O,89*,.
N#Cc1cc(-c2ccnc(Nc3cccc(N)c3)n2)ccc1N1CCCC1,41,19
O=C(O)CCCC[C@H]1SC[C@H]2NC(=O)N[C@H]21,100*,.
Nc1nc(NC2CC2)cc(N2CCC(N3CCOCC3)CC2)n1,-1,-1
O=C(CCl)Nc1ncc(Cc2ccccc2F)s1,12,.
CC(=O)Nc1ccc(Nc2nc(Nc3ccc(-n4ccnc4)cc3)nc3nc[nH]c23)cc1,52*,-13
COc1cc(Nc2ncc(C)c(Nc3ccccc3)n2)cc(OC)c1OC,73*,15
O=C1N(CC2CCCCO2)CCN1c1ccc(F)cc1F (centres undefined),12,.
CC(=O)Nc1ccc(Nc2nc(NCc3ccc4c(c3)OCO4)nc3c2ncn3C(C)C)cc1,8,15

# Screens deposited in PubChem BioAssay by The Scripps Research Institute Molecular Screening Center.
